PubChem BioAssay (EPA / NIEHS)
“And” between values parts separate entries of the source, which are not always exact repeats. Equal entries are not always repeated. Results filed as inconclusive are left out. The source made the active and inactive calls. Rule for the calls: active = hit-call score of the fitted dose curve at least 0.9, where 1 is the maximum; inconclusive = response in the unintended direction; inactive = score below 0.9.

Tested on: not listed separately
Assay: TOX21_p53_BLA_p5_viability: Viability Assessment in the Tox21 HCT-116 p53 Agonism Beta-lactamase Assay, Phase 5 (AID 2283600)
Procedure, shortened: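 Counter-readout for cytotoxicity: ATP-dependent luminescence from CellTiter-Glo, read in the beta-lactamase wells after 30 min at RT, following a 16 h compound exposure at 37C.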

Row | Compound | outcome
1 | CN(C)C(=N)N=C(N)N | inactive
2 | O=C(O)c1cccc(C(F)(F)F)c1 | inactive
3 | O=Nc1ccc(Nc2ccccc2)cc1 | inactive
4 | CCCCCCCCCCCCCC(=O)O | inactive
5 | CC(C)(C#N)c1cc(Cn2cncn2)cc(C(C)(C)C#N)c1 | inactive
6 | C#C[C@]1(O)CC[C@H]2[C@@H]3CCC4=Cc5oncc5C[C@]4(C)[C@H]3CC[C@@]21C | inactive
7 | CC(=O)Nc1ccc(CC(=O)O)cc1 | inactive
8 | O=C(O)c1cccc([N+](=O)[O-])c1 | inactive
9 | CCCCCC(CO)CCC (stereo not drawn) | inactive
10 | CC(C)C(C)(C)C(C)(C)C(C)(C)S | inactive
11 | NNc1nc(-c2ccc(N)cc2)cs1 | inactive
12 | O=c1[nH]c(=O)n([C@H]2CCCO2)cc1F | inactive
13 | C=CC[N+](C)(C)CC=C | inactive
14 | NCCCCCCN | inactive
15 | CCCCCCCCCOC(C)=O | inactive
16 | O=C1CCc2ccccc2O1 | inactive
17 | O=C(O)CN(CCN(CC(=O)O)CC(=O)O)CCN(CC(=O)O)CC(=O)O | inactive
18 | C=C(C)C(=O)O | inactive
19 | O=C(O)c1ccc(C(=O)O)cc1 | inactive
20 | O=C(O)c1snc(Cl)c1Cl | inactive
21 | COC(=O)Cc1cccc2ccccc12 | inactive
22 | CN(C)CCCN | inactive
23 | CCCCCCCCCCCCCCCC(=O)O | inactive
24 | CNC(=O)Oc1ccc2c(c1)[C@]1(C)CCN(C)[C@@H]1N2C | inactive
25 | O=c1[nH]nnc2ccccc12 | inactive
26 | O=C(O)CCSCCC(=O)O | inactive
27 | NC(=O)NC1NC(=O)NC1=O (stereo not drawn) | inactive
28 | c1ccc2[nH]ccc2c1 | inactive
29 | O=C1C(c2[nH]c3ccc(S(=O)(=O)O)cc3c2O)=Nc2ccc(S(=O)(=O)O)cc21 | inactive
30 | CCN(CC)c1ccc2c(-c3ccccc3C(=O)O)c3ccc(=[N+](CC)CC)cc-3oc2c1 | inactive

Molecular target: Cellular tumor antigen p53 (Homo sapiens) (UniProt P04637)
Sequence (P04637 whole entry, looked up): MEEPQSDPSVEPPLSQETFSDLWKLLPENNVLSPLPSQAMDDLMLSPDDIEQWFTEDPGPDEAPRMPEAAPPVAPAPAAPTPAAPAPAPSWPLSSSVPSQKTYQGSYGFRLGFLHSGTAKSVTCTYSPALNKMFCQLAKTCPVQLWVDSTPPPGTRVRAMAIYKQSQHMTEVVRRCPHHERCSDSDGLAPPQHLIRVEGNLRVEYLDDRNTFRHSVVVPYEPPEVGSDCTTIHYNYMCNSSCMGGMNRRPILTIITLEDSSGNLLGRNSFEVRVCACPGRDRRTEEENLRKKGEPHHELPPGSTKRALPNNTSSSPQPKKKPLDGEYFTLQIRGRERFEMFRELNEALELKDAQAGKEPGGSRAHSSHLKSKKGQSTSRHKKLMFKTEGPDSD
Assay: TOX21_p53_BLA_p4_ratio: Tox21 HCT-116 p53 Agonism Beta-lactamase Assay, Ratio, Phase 4 (AID 2283601)
Procedure, shortened: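 HCT-116 p53 beta-lactamase reporter cells (4000/well) preincubated 5 h, then compound (217-fold dilution of DMSO stock) for 16 h at 37C. CCF4-AM substrate added 2 h at room temperature; 460/530 nm emission ratio fitted upward versus DMSO.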

Row | Compound | outcome | AC50
31 | CN(C)C(=N)N=C(N)N | inactive | 
32 | O=C(O)c1cccc(C(F)(F)F)c1 | inactive | 
33 | CN(C)CCOCCN(C)C | inactive | 
34 | O=Nc1ccc(Nc2ccccc2)cc1 |  | 76.2 µM (active) and 63 µM (active)
35 | CCCCCCCCCCCCCC(=O)O | inactive | 
36 | CC(C)(C#N)c1cc(Cn2cncn2)cc(C(C)(C)C#N)c1 | inactive | 
37 | CN(CCOc1ccc(CC2SC(=O)NC2=O)cc1)c1ccccn1 (stereo not drawn) | inactive | 
38 | C#C[C@]1(O)CC[C@H]2[C@@H]3CCC4=Cc5oncc5C[C@]4(C)[C@H]3CC[C@@]21C | inactive | 
39 | CC(=O)Nc1ccc(CC(=O)O)cc1 | inactive | 
40 | O=C(O)c1cccc([N+](=O)[O-])c1 | inactive | 
41 | CCCCCC(CO)CCC (stereo not drawn) | inactive | 
42 | CC(C)C(C)(C)C(C)(C)C(C)(C)S | inactive | 
43 | O=C(O)C[C@H](O)C[C@H](O)/C=C/c1c(C2CC2)nc2ccccc2c1-c1ccc(F)cc1 | inactive | 
44 | NNc1nc(-c2ccc(N)cc2)cs1 | inactive | 
45 | O=c1[nH]c(=O)n([C@H]2CCCO2)cc1F | inactive | 
46 | C=CC[N+](C)(C)CC=C | inactive | 
47 | NCCCCCCN | inactive | 
48 | CCCCCCCCCOC(C)=O | inactive | 
49 | O=C1CCc2ccccc2O1 | inactive | 

Row | Compound | outcome | AC50
50 | O=C(O)CN(CCN(CC(=O)O)CC(=O)O)CCN(CC(=O)O)CC(=O)O | inactive | 
51 | C=C(C)C(=O)O | inactive | 
52 | O=C(O)c1ccc(C(=O)O)cc1 | inactive | 
53 | O=C(O)c1snc(Cl)c1Cl | inactive | 
54 | COC(=O)Cc1cccc2ccccc12 | inactive | 
55 | CN(C)CCCN | inactive | 
56 | CCCCCCCCCCCCCCCC(=O)O | inactive | 
57 | CC(=O)O[C@]1(C(C)=O)CC[C@H]2[C@@H]3C[C@H](C)C4=CC(=O)CC[C@]4(C)[C@H]3CC[C@@]21C | inactive | 
58 | CNC(=O)Oc1ccc2c(c1)[C@]1(C)CCN(C)[C@@H]1N2C | inactive | 
59 | CC1=CCC(O)(C(C)C)CC1 (stereo not drawn) | inactive | 
60 | NCCOCCO | inactive | 
61 | Nc1cc(Cl)c(O)c(Cl)c1 | inactive | 
62 | O=C(O)Cc1cccc2ccccc12 | inactive | 
63 | O=c1[nH]nnc2ccccc12 | inactive | 
64 | O=C(O)CCSCCC(=O)O | inactive | 
65 | NC(=O)NC1NC(=O)NC1=O (stereo not drawn) | inactive | 
66 | c1ccc2[nH]ccc2c1 | inactive | 
67 | O=C1C(c2[nH]c3ccc(S(=O)(=O)O)cc3c2O)=Nc2ccc(S(=O)(=O)O)cc21 | inactive | 
68 | CCN(CC)c1ccc2c(-c3ccccc3C(=O)O)c3ccc(=[N+](CC)CC)cc-3oc2c1 | inactive | 
